Here are results for 40 compounds from PubChem BioAssay (NCI).

Structures are written as SMILES. Compounds without any hit were thinned out: in the full panel of roughly 83,000, 20% have a hit.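 Compound tested at a single concentration for 48 hours in 96-well plates; a percent growth value below 10 was scored as active.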 Calls of active or inactive are those of the source.

In the test the test system is HL-60(TB) leukemia. The test is described as follows: NCI-60 one-dose screen, 48 h (100 = growth as untreated, 0 = no growth, -100 = all killed). To be noted: 10 µM unless noted.
Turning to `COc1cc2cc(Oc3ccc(NC(=O)Nc4cc(C(F)(F)F)cc(C(F)(F)F)c4)cc3)c(C)nc2cc1OCCN1CCCCC1`, the growth was -2.13% (active).

Regarding `Oc1ccc2c(=S)cc(-c3ccc(Br)cc3)oc2c1O`, the growth is -22% (active).

For `COc1ccc2c(c1)C(c1cc(OC)c3c(c1)OCO3)C1=C(COC1=O)N2` (stereo not given), the growth was 4.04% (active).

For the compound `Cn1cc(-c2csc(-c3cn(C)c4ncccc34)n2)c2cc(F)cnc21`, the growth was 86.4% (inactive).

As for `COc1ccc(Cn2nc3c(c2-c2cc(OC)c(OC)c(OC)c2)-c2oncc2CC3)cc1`, the growth is 54.4% (inactive).

Turning to `O=C(/C=C/c1cc2ccccc2[nH]c1=O)c1ccc(Cl)cc1`, the growth is 11.6% (inactive).

`OC(c1ccccc1)C(NCc1ccccc1)c1ccccc1` (stereo not given): the growth is 98.4% (inactive).

Consider `CS(=O)(=O)Nc1cc(-c2ccc3ncnc(Nc4cccc(Cl)c4)c3c2)cnc1Cl`, for which the growth was 2.67% (active).

In the case of `CCOC(=O)c1sc(NC(=O)COc2cccc(/C=C3\Cc4ccc(Cl)cc4C3=O)c2)nc1C`, the growth was 120% (inactive).

For the compound `CC/C=C\C[C@H]1C/C=C2/C(=O)C(Cl)=C[C@@H]2C/C=C\CCCC(=O)O1`, the growth was -6.91% (active).

Take `Cc1cccc(/C=N/n2c(-c3ccc(Cl)cc3)nc3c(Br)cc(Br)cc3c2=O)c1`: the growth is 70.8% (inactive).

On to `Clc1c(Cl)[n+](Cc2ccc3ccccc3c2)cn1Cc1ccc2ccccc2c1`, for which the growth was -54.7% (active).

Take `COc1ccc2c(c1)nc(N)c1c3cccnc3cn21`: the growth is 14.9% (inactive).

As to `O=[N+]([O-])c1ccc(S(=O)(=O)OCCCCOS(=O)(=O)c2ccc([N+](=O)[O-])cc2)cc1`, the growth was 101% (inactive).

Turning to `CC(=O)N1CC(Nc2ccc(OC(F)(F)F)cc2)=CC1=O`, the growth is -8.58% (active).

Turning to `CS(=O)(=O)c1ccc(Nc2nc(N[C@H]3CCCC[C@H]3N)nc3cc[nH]c(=O)c23)cc1`, the growth is -16.9% (active).

For `CCCC[n+]1c(/C=C\c2c(OC)cc(OC)cc2OC)ccc2ccccc21`, the growth was -58.8% (active).

Take `O=C(CSc1nc2ccccc2[nH]1)c1ccc(N2CCOCC2)cc1`: the growth is 113% (inactive).

As for `Cc1cc(C(=O)/C=C/c2ccc[nH]2)ccc1-n1ccc(C(F)(F)F)n1`, the growth was -21% (active).

Turning to `Cc1cccc(-c2nc(Nc3ccc4ncsc4c3)c3ccccc3n2)n1`, the growth was 62.5% (inactive).

`COc1cc2nc(C(=O)N3CCCCC3)cc(Nc3ccccc3)c2cc1OC`: the growth was 96.8% (inactive).

Regarding `CN(C)c1ccc2c(N(C)C)cc(N(C)C)nc2c1`, the growth was 92.1% (inactive).

With `COc1ccc(/C=C/c2nc(N3CCOCC3)c3cc(F)c(F)cc3n2)cc1OC`, the growth was -2.81% (active).

Consider `CCOC(=O)c1[nH]c2c(c1C)-c1[nH]c(=O)c(S(=O)(=O)c3ccccc3)cc1SC2`, for which the growth is 54.7% [100 µM] (inactive).

`CC(=O)N1N=C(c2ccc(-n3ccc(C(F)(F)F)n3)c(F)c2)CC1c1ccc[nH]1` (stereo not given): the growth is 98.8% (inactive).

With `O=C(O)CSCSCC(=O)O`, the growth was 98.5% (inactive).

For the compound `Clc1ccc(-c2nnc(-c3ccco3)o2)cc1`, the growth is 94.1% (inactive).

Turning to `Cc1ccc(=O)n(-c2ccc(Br)cc2F)c1`, the growth was 106% (inactive).

Turning to `CCOC(=O)n1cc(C2=C(c3cn(C)c4ccccc34)COC2=O)c2ccccc21`, the growth is -23.6% (active).

In the case of `Cc1cccc(N2CCN(CC(O)COc3ccc(Cl)cc3)CC2)c1` (stereo not given), the growth is 123% (inactive).

As for `O=c1ncc(-c2ccc(C(F)(F)F)cc2)c(NC2CCCCCC2)[nH]1`, the growth is 23.3% (inactive).

As for `C/C=C/C/C=C/[C@H](C)C[C@H](O)[C@@H]1C[C@@H]2O[C@H]2/C=C/[C@H](O)[C@@H](O)/C=C/C[C@H](C)CC(=O)O1`, the growth was 76.6% (inactive).

As to `COc1cc(C(=O)/C=C/c2c(C)n([O-])c3ccc(C)cc3[n+]2=O)cc(OC)c1OC`, the growth is -42.6% (active).

Turning to `CCOC(=O)NNc1[nH]c(-c2ccc(OC)cc2)cc1C#N`, the growth was -42.4% (active).

With `Cc1ccc2c(n1)C(=O)C(Br)=C(C1CCCC1)C2=O`, the growth was 76.1% (inactive).

`CCCCCCn1c(-c2ccc(C(=O)O/N=C(\N)c3ccc(OC)cc3)cc2)nc(-c2ccccc2)c1-c1ccccc1`: the growth is -58% (active).

With `CCOC(=O)Cn1c(C)c(/C=N/NC(=O)c2cc3c(ccc4ccccc43)o2)c2ccccc21`, the growth was 0.68% (active).

In the case of `Fc1cccc(-c2ccc3c(c2)C2(CCNCC2)CN3)c1`, the growth was 108% (inactive).

In the case of `Nc1ccc(N)c2c1C(=O)c1cccc([N+](=O)[O-])c1C2=O`, the growth was 17.8% (inactive).

On to `COc1ccc(C(=O)C2C(C#N)C(C#N)C3c4ccccc4C=CN23)cc1` (stereo not given), for which the growth was 94.7% (inactive).
